Sampled rows, rich in hits. Any-hit rate of the full collection: about 2.1%.
aSyn rescue – inhibitors of alpha-synuclein toxicity in yeast | Yeast expressing alpha-synuclein, growth rescue, BacTiter-Glo, 24 h | Potency, µM (top dose mostly 46.1 µM), actives largely listed as activators | hit rate 0.14% among 370,000; note: nearly all actives have a fitted effect of over 65% in size
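Readout is rescue of growth in alpha-synuclein-expressing yeast, so inhibitors of toxicity appear as activators. Growth after 24 hr at 30 deg C in galactose medium is quantified by luminescence.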
FUS yeast rescue – FUS proteinopathy suppression in yeast. S. cerevisiae FUS-expressing, growth rescue, OD600, 24 h. Potency, µM (top dose mostly 76.6 µM), usual class: activators. AID 1347120. hit rate 0.24% among 390,000; note: nearly all actives have a fitted effect of over 55% in size
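Toxicity suppression screen in FUS-yeast. Cells induced with 2% galactose, starting OD 0.005, treated 24hr at 30C with compounds at multiple final concentrations; growth by OD600.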
TDP-43 yeast inh – rescues yeast growth from TDP-43 toxicity; TDP-43 expressing yeast growth rescue, BacTiter-Glo, 24 h; Potency, µM (doses to about 46.1 µM), most hits filed as activators; hit rate 1.8% among 410,000; note: nearly all actives have a fitted effect of over 50% in size
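Yeast cells expressing TDP-43 under galactose induction are exposed to compounds for 24 hr at 30 deg C. BacTiter-Glo luminescence measures growth, so protective compounds score as activators.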
Abeta rescue – A-beta toxicity reversal in yeast. Potency, µM (top dose mostly 46.1 µM), usual class: activators. hit rate 0.063% among 410,000. yeast expressing A-beta42, growth rescue, OD600, 48 h; response scale: 0% DMSO, 100% iron-clioquinol control; note: nearly all actives have a fitted effect of over 55% in size
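Growth rescue measured by 600 nm absorbance after 48 h yeast culture at 30 C with compound. Values normalized between DMSO and an equimolar ferric chloride plus clioquinol control.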
Of the large screens only hits and unclear results are named; the others gave an inactive call; ! = not confirmed by another sample. Calls come from the whole dose curve; as a rule, active = well fitted curve in the direction sought with a large enough effect; inconclusive = small, poorly fitted or top-dose-only effect, or another doubt; inactive = no such curve, though single readings can be large; an effect the other way counts as inactive or inconclusive.

Cc1ccc(-c2csc3ncnc(Cl)c23)cc1	TDP-43 yeast inh 15.8µM
Cc1ccc(CN=c2c([N+](=O)[O-])nn(-c3ccc(Cl)cc3)n2O)cc1	TDP-43 yeast inh 11µM, Abeta rescue inconclusive
CCN(Cc1ccccc1)c1ccc(/C=C(\C#N)c2ccccn2)cc1	none
COc1ccc(S(=O)(=O)N(C)Cc2cccs2)cc1Br	TDP-43 yeast inh 15.8µM
COc1cc(/C=C/c2ccc(O)cc2)cc(OC)c1	TDP-43 yeast inh 28.2µM
CCOc1ccc(CNC(=O)Cn2ncc3c(=O)oc4ccc(C)cc4c32)cc1	none (no result: aSyn rescue)
CC(=O)N1c2ccccc2CC1C(=O)N1CCN(c2cccc(C)c2C)CC1 (stereo not given)	TDP-43 yeast inh inconclusive (no result: aSyn rescue)
CN(C)c1ccc(NC(=O)CSc2nc3ccccc3c(=O)n2C2CCCCC2)cc1	FUS yeast rescue inconclusive
Oc1ccc(-c2c(C3=CCCCC3)sc3ccccc23)cc1	TDP-43 yeast inh 20µM
C[C@H]1[C@H](N(Cc2cccs2)Cc2cccs2)CC[C@@]23CCCN2C(=O)CCC[C@@H]13	none (no result: aSyn rescue, TDP-43 yeast inh, Abeta rescue)
CCOc1ccc(-c2nc(SCC(=O)NCCOC)c(-c3ccc(OC)c(OC)c3)[nH]2)cc1	none (no result: aSyn rescue)
CC1=C(C(=O)N2CCc3ccccc32)C2(CCC(C)CC2)OC1=O (stereo not given)	TDP-43 yeast inh 13µM (no result: aSyn rescue)
CN(C)c1ccc(CNC(=O)C2CCCN(S(=O)(=O)c3ccc4c(c3)oc(=O)n4C)C2)cc1 (stereo not given)	none (no result: aSyn rescue)
CSc1ccccc1OCc1cc(C(=O)NCc2cnc(C)cn2)no1	TDP-43 yeast inh 11µM
Cc1ccc(C(=O)NC2CCSC2=O)cc1 (stereo not given)	none
COc1ccc(C2=NC(C)(C)N(CC(=O)Nc3ccc(F)c(F)c3)C2=O)cc1	TDP-43 yeast inh inconclusive (no result: aSyn rescue)
COc1cccc(OC)c1C(=O)OCC(=O)Nc1ccc(OC(F)(F)F)cc1	TDP-43 yeast inh 14.1µM
COc1ccc(OC(F)(F)F)cc1CC1(C)C(=O)Nc2ccc(S(=O)(=O)NC3CCCCC3)cc21 (stereo not given)	FUS yeast rescue 32µM
CCC(=O)N1CCc2cc(Br)cc(S(=O)(=O)N3CCCC(C(=O)Nc4ccc(C(C)C)cc4)C3)c21 (stereo not given)	FUS yeast rescue 8.9µM (no result: aSyn rescue)
O=C(N/N=C/C(Br)=C/c1ccccc1)C(O)c1ccccc1 (stereo not given)	none
CN(C)S(=O)(=O)c1cccc(NC(=O)CSc2nc3ccccc3n2-c2ccccc2)c1	none (no result: FUS yeast rescue)
O=C(Nc1cccnc1)C1Cc2c(-c3ccc4c(c3)OCO4)ccnc2O1 (stereo not given)	none
CC(=O)Nc1cc(C(F)(F)F)ccc1Oc1cccc(Br)c1	TDP-43 yeast inh 11.2µM
O=C(CSc1ccc2nnc(-c3cccs3)n2n1)N1CCCC1	none
CCOc1ccc(C2=NC(c3ccncc3)=Nc3ccc(C)cc3N2)cc1OCC	none (no result: aSyn rescue)
Cc1ccc(C)c(N2CCN(CCCNC(=O)C3COc4ccccc4C3)CC2)c1 (stereo not given)	none (no result: aSyn rescue)
O=C(NN1CCOCC1)c1cc(-c2cccs2)nc2ccccc12	none
CN(Cc1ccccc1)C(=O)OCc1cn(Cc2cccc(Cl)c2)nn1	none (no result: aSyn rescue, TDP-43 yeast inh, Abeta rescue)
O=C(Nc1ccccc1)C1Cc2c(-c3ccc4c(c3)OCO4)ccnc2O1 (stereo not given)	TDP-43 yeast inh 35.5µM
COc1c(F)cccc1C1=CC(=O)C[C@H](c2ccc(F)cc2)C1	TDP-43 yeast inh 17.8µM
O=C(/C=C/c1ccc2c(c1)OCO2)c1ccco1	TDP-43 yeast inh 15.8µM (no result: FUS yeast rescue)
O=C(NCc1ccccc1)c1nn(-c2ccccc2)nc1CO	none (no result: aSyn rescue)
O=C(O)c1ccc(N/N=C/c2cccc(C(F)(F)F)c2)cc1	TDP-43 yeast inh 13µM
CCN(CC)c1ccc(NC(=O)CSc2nc3ccccc3c(=O)n2-c2cc(S(=O)(=O)N(C)C)ccc2C)cc1	FUS yeast rescue 35.5µM
Cc1cc(NC(=O)c2ccc(F)cc2)n(-c2ccccn2)n1	TDP-43 yeast inh 16µM
C=CCN1C(=O)[C@@H](CC(=O)NCCCOC)[C@]2(C(=O)OCC)CCCCC/C=C/12	none (no result: aSyn rescue, TDP-43 yeast inh, Abeta rescue)
O=C(O)CC1(CC(=O)Nc2ccc3sccc3c2)CCCCC1	TDP-43 yeast inh 7.94µM
COc1ccc(CNC(=O)CSCc2cnn(-c3ccccc3)c2-n2cccc2)cc1	TDP-43 yeast inh inconclusive
OC[C@@H]1CN(Cc2ccccc2)C[C@H](n2cnc3c(N4CCN(c5ccccc5)CC4)ncnc32)O1	FUS yeast rescue 20µM
COc1ccc(NC(=O)CSCc2cnn(-c3ccccc3)c2-n2cccc2)cc1	FUS yeast rescue inconclusive, TDP-43 yeast inh 16µM (no result: aSyn rescue)

Source: PubChem BioAssay (National Center for Advancing Translational Sciences (NCATS))
